Results filed as inconclusive are left out. Calls of active or inactive are those of the source. Unless noted, calls follow the shape of the dose curve; as a rule, active = well fitted curve in the direction sought with a large enough effect in the repeat runs; inconclusive = weak or mixed curves; inactive = no such curve, though single readings can be large; an effect the other way counts as inactive or inconclusive.
How the values were obtained:
[1] = system: thyroid hormone receptor (rat, GH3 cells); experiment: qHTS assay to identify small molecule agonists of the thyroid receptor (TR) signaling pathway (AID 743066; calls by dose curve)
[2] = biological target: Estrogen receptor (Homo sapiens) (UniProt P03372); experiment: qHTS assay to identify small molecule antagonists of the estrogen receptor alpha (ER-alpha) signaling pathway (AID 743069; active = well fitted curve in the direction sought with a large enough effect in the signal ratio in the repeat runs, not every such curve was filed as active; the % refers to the signal ratio)
Sequence of Estrogen receptor (Homo sapiens) (P03372 whole entry, looked up): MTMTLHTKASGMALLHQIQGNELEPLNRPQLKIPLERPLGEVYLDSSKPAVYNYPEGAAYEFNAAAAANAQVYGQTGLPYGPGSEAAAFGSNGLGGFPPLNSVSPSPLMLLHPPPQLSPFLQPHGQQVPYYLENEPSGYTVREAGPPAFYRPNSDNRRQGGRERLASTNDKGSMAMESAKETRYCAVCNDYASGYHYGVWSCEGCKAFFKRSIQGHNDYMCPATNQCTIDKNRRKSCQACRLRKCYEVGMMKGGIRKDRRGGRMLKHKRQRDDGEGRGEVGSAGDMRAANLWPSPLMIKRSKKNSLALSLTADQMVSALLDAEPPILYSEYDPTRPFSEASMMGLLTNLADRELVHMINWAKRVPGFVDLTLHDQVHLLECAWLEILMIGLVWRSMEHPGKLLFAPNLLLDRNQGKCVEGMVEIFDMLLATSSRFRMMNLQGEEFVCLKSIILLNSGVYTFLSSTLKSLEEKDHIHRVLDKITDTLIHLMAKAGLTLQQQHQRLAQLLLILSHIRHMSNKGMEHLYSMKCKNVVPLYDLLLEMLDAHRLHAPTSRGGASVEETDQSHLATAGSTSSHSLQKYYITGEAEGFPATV
Summary of the method: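 HEK293 ER-alpha-UAS-bla GripTite cells, held overnight in 2% charcoal-stripped FBS, 5,000 cells/well, preincubated 4 h, then compound plus 17beta-estradiol for 18 h at 37C. Beta-lactamase read by LiveBLAzer B/G FRET substrate, 2 h at room temperature.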

[3] = qHTS assay to identify small molecule antagonists of the estrogen receptor alpha (ER-alpha) signaling pathway - cell viability counter screen (AID 743074; calls by dose curve;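 also: HEK293 cells carrying ER-alpha-UAS-bla reporter stimulated with 17beta-estradiol; nearly all actives have a fitted effect of over 45% in size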)
[4] = biological target: Estrogen receptor (Homo sapiens) (UniProt P03372); experiment: qHTS assay to identify small molecule agonists of the estrogen receptor alpha (ER-alpha) signaling pathway (AID 743075; calls by dose curve)
[5] = biological target: Estrogen receptor (Homo sapiens) (UniProt P03372); experiment: qHTS assay to identify small molecule agonists of the estrogen receptor alpha (ER-alpha) signaling pathway using the BG1 cell line (AID 743079); also: nearly all actives have a fitted effect of over 20% in size
[6] = qHTS assay to identify small molecule antagonists of the estrogen receptor alpha (ER-alpha) signaling pathway using the BG1 cell line (AID 743080; calls by dose curve;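 also: BG1 cells stimulated with 17beta-estradiol alongside compound; series mostly up to about 70 µM; nearly all actives have a fitted effect of over 25% in size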)
Summary of the method: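 Luciferase inhibition measured with ONE-Glo after 30 min at RT in BG1Luc4E2 cells given test compounds and 17beta-estradiol for 21.5 h at 37 C; CellTiter-Fluor viability read in the same wells beforehand.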

[7] = qHTS assay to identify small molecule antagonists of the estrogen receptor alpha (ER-alpha) signaling pathway using the BG1 cell line - cell viability counter screen (AID 743081);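 also: compound given together with 17beta-estradiol as the ER stimulus; series mostly up to about 70 µM; nearly all actives have a fitted effect of over 45% in size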
Aromatase (Homo sapiens) = Aromatase (Homo sapiens) (UniProt P11511); experiment: qHTS assay to identify aromatase inhibitors (AID 743083); also: series mostly up to about 70 µM; nearly all actives have a fitted effect of over 55% in size
Sequence of Aromatase (Homo sapiens) (P11511 whole entry, looked up): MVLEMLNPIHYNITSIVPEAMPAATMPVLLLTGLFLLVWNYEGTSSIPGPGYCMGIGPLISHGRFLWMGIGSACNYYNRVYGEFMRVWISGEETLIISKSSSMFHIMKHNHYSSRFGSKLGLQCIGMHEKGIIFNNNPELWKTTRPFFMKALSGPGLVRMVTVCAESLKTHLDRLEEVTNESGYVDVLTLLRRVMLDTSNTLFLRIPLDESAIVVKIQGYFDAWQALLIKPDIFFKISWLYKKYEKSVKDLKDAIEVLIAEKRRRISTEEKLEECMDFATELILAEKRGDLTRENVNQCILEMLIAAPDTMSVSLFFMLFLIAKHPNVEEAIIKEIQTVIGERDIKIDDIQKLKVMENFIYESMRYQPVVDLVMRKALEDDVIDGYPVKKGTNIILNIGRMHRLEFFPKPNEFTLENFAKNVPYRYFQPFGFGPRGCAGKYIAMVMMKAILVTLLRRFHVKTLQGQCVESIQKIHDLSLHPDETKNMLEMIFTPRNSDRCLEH

[8] = qHTS assay to identify aromatase inhibitors - cell viability counter screen (AID 743084);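 also: cells stimulated with testosterone during compound exposure; nearly all actives have a fitted effect of over 55% in size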
[9] = biological target: Aryl hydrocarbon receptor (Homo sapiens) (UniProt P35869); experiment: qHTS assay to identify small molecule that activate the aryl hydrocarbon receptor (AhR) signaling pathway (AID 743085);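 also: HG2L7.5c1 human HepG2 liver cells with stably integrated DRE-driven firefly reporter; series mostly up to about 70 µM; nearly all actives have a fitted effect of over 15% in size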
Sequence of Aryl hydrocarbon receptor (Homo sapiens) (P35869 whole entry, looked up): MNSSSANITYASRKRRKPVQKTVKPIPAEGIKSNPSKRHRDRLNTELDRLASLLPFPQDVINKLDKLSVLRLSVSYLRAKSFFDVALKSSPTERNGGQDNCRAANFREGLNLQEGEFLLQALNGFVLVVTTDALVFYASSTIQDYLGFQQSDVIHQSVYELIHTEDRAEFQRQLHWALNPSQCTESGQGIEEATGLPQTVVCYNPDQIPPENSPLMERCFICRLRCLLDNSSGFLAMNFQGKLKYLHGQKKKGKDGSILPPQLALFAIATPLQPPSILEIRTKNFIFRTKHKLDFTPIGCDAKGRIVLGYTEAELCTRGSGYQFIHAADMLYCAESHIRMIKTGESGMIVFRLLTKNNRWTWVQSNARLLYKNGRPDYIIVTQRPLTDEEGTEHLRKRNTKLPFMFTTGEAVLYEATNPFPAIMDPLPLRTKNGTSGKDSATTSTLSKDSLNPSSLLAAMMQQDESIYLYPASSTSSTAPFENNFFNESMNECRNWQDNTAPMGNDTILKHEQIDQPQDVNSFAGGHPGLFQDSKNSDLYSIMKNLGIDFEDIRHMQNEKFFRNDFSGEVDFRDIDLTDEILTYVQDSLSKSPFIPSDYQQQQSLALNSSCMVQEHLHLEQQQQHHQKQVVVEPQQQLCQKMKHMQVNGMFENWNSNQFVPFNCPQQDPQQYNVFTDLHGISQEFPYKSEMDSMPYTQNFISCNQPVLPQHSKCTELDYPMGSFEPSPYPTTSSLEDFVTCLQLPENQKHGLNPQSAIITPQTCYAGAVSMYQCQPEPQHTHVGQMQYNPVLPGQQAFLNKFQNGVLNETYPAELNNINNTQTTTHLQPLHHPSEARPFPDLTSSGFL
Summary of the method: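 Reporter assay in engineered HepG2 line HG2L7.5c1, whose plasmid carries twenty dioxin responsive elements upstream of firefly luciferase. Treatment lasted 24 h at 37C; ONE-Glo luminescence gauged induction.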

[10] = qHTS assay to identify small molecule that activate the aryl hydrocarbon receptor (AhR) signaling pathway - cell viability counter screen (AID 743086);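 also: HepG2 liver cells carrying the AhR DRE luciferase reporter; series mostly up to about 70 µM; nearly all actives have a fitted effect of over 45% in size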
Summary of the method: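 HepG2-AhR-luc (HG2L7.5c1) cells, 4000/well, treated 24 h at 37 C with compound; viability measured as CellTiter-Fluor fluorescence after 30 min in the same wells as the luciferase read.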

[11] = biological target: Peroxisome proliferator-activated receptor gamma (Homo sapiens) (UniProt P37231); experiment: qHTS assay to identify small molecule agonists of the peroxisome proliferator-activated receptor gamma (PPARg) signaling pathway (AID 743094; active = well fitted activation curve with a large enough effect in the signal ratio in the repeat runs, not every such curve was filed as active; the % refers to the signal ratio)
Sequence of Peroxisome proliferator-activated receptor gamma (Homo sapiens) (P37231 whole entry, looked up): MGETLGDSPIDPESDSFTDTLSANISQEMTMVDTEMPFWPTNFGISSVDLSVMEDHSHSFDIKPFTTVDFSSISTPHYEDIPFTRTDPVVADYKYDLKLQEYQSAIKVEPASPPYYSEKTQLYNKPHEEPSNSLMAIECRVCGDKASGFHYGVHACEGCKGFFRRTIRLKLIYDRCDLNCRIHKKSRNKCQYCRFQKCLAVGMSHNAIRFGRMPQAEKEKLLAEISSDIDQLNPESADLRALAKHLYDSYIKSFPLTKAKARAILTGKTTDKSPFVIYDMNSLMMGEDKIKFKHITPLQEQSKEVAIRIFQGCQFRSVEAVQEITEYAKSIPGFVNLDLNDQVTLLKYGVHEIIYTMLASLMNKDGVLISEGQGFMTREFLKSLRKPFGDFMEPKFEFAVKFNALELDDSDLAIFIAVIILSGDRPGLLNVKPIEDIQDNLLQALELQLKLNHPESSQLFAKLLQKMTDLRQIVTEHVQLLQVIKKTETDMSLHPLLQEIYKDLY
Summary of the method: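 Stably transfected HEK293H cells (GeneBLAzer PPARg UAS-bla) were incubated with test substances for 17 h at 37C after a 5 h pre-incubation; beta-lactamase activity was then detected by FRET substrate fluorescence.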

[12] = biological target: Peroxisome proliferator-activated receptor gamma (Homo sapiens) (UniProt P37231); experiment: qHTS assay to identify small molecule antagonists of the peroxisome proliferator-activated receptor gamma (PPARg) signaling pathway (AID 743191; calls by dose curve; also: series mostly up to about 63 µM; nearly all actives have a fitted effect of over 30% in size)
Summary of the method: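 GeneBLAzer PPARg UAS-bla HEK293H cells, 5 h post-plating, exposed to compounds 17 h at 37C. LiveBLAzer B/G FRET substrate added for 1 h at room temperature; beta-lactamase reporter read by fluorescence intensity.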

[13] = qHTS assay to identify small molecule antagonists of the peroxisome proliferator-activated receptor gamma (PPARg) signaling pathway - cell viability counter screen (AID 743194); also: nearly all actives have a fitted effect of over 55% in size
Summary of the method: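 Cytotoxicity counter screen in PPARg-bla HEK293H cells, same wells as reporter assay. Compounds plus 50 nM rosiglitazone (final) for 17 h at 37 C, then viability read by CellTiter-Glo luminescence.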

[14] = qHTS assay for small molecule agonists of the antioxidant response element (ARE) signaling pathway (AID 743202; active = well fitted activation curve with a large enough effect in the signal ratio in the repeat runs, not every such curve was filed as active; the % refers to the signal ratio)
Summary of the method: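 ARE-bla HepG2 cells (beta-lactamase reporter under the antioxidant response element), plated 5 hours, then exposed to compounds 16 hours at 37 C. LiveBLAzer B/G FRET substrate added for 2 hours at room temperature; fluorescence intensity read.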

[15] = qHTS assay for small molecule agonists of the antioxidant response element (ARE) signaling pathway - cell viability counter screen (AID 743203; calls by dose curve; also: nearly all actives have a fitted effect of over 55% in size)
Summary of the method: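 Cells (ARE-bla HepG2, 2,000/well) receive DMSO-dissolved compounds after a 5 hrs rest. Plates incubate 16 hrs at 37C/5% CO2. CellTiter-Glo luminescence is then recorded after 30 min at room temperature.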

[16] = qHTS assay for small molecule activators of the heat shock response signaling pathway - cell viability counter screen (AID 743209); also: nearly all actives have a fitted effect of over 50% in size
Summary of the method: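 Quantitative HTS format, Tox21 10K library. HeLa cells carrying an HSE-driven beta-lactamase reporter were treated 5 h at 37 C, then assessed for viability by CellTiter-Glo luminescence.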

[17] = qHTS assay for small molecule activators of the heat shock response signaling pathway (AID 743210; active = well fitted activation curve with a large enough effect in the signal ratio in the repeat runs, with a control signal flat, not every such curve was filed as active; the % refers to the signal ratio; also: series mostly up to about 63 µM)
Summary of the method: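 HSE-bla HeLa cells (beta-lactamase reporter under heat shock response elements), plated overnight, then exposed to compounds 5 h at 37 C; LiveBLAzer B/G FRET substrate added, 2.5 h at room temperature, fluorescence intensity read.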

[18] = qHTS assay to identify small molecule agonists of the peroxisome proliferator-activated receptor delta (PPARd) signaling pathway - cell viability counter screen (AID 743211); also: nearly all actives have a fitted effect of over 55% in size
Summary of the method: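 Multiplexed format: after the 2 h room-temperature LiveBLAzer B/G FRET step, CellTiter-Glo was added to the same wells. Luminescence after 30 min gave cell viability; compound exposure was 17 h at 37C.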

[19] = qHTS assay to identify small molecule antagonists of the thyroid receptor (TR) signaling pathway (AID 743065)
Summary of the method: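 GH3.TRE-Luc rat pituitary cells (two TREs driving luciferase) were dosed with compound, then stimulated with 1 nM T3 (final) for 23.5 h at 37 C. ONE-Glo luminescence was the read-out, with CellTiter-Fluor fluorescence as the cytotoxicity counter-screen.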
% is scaled to controls: 0 for no effect and ±100 for the full control effect.

CCOC(=O)CC
inactive: Potency [1] | outcome [2] | Potency [3] | Potency [4] | Potency [5] | Potency [6] | outcome [7] | Potency (Aromatase (Homo sapiens)) | outcome [8] | Potency [9] | outcome [10] | outcome [11] | outcome [12] | outcome [13] | Potency [14] | outcome [15] | Potency [16] | outcome [17] | outcome [18]

c1cc2ccc3ccc4ccc5cccc6c(c1)c2c3c4c56
inactive: activity, negative = inhibition [19] 1.62% [at 3.79 µM] | activation [1] 1% [at 3.63 µM] | activity, negative = cytotoxicity [3] 7.3% [at 3.02 µM] | activity change, negative = cytotoxicity [7] 17.4% [at 3.79 µM] | activity, negative = inhibition (Aromatase (Homo sapiens)) -7.29% [at 3.79 µM] | activity change, negative = cytotoxicity [8] 7.94% [at 3.79 µM] | activation [9] 0.485% [at 3.79 µM] | viability change, negative = cytotoxic [15] 6.8% [at 3.74 µM] | activity change, negative = cytotoxicity [16] 1.58% [at 2.7 µM] | activity change, negative = cytotoxicity [18] -28.1% [at 2.7 µM]

CC(C)OCCO
inactive: Potency [19] | Potency [1] | Potency [3] | outcome [7] | Potency (Aromatase (Homo sapiens)) | outcome [8] | Potency [9] | outcome [11] | outcome [12] | Potency [14] | outcome [15] | Potency [16] | outcome [18]

C=CCN(CC=C)CC=C
inactive: Potency [19] | Potency [1] | outcome [7] | Potency (Aromatase (Homo sapiens)) | outcome [8] | Potency [9] | outcome [10] | outcome [11] | outcome [13] | outcome [15] | outcome [17] | outcome [18]

Cc1cc(C)c(C)c(C)c1
inactive: Potency [1] | outcome [2] | Potency [3] | Potency [4] | Potency [5] | Potency [6] | outcome [7] | Potency (Aromatase (Homo sapiens)) | outcome [8] | Potency [9] | outcome [10] | outcome [11] | outcome [13] | Potency [14] | outcome [15] | Potency [16]

C=CC(=O)OCCOCCOCC
inactive: Potency [19] | Potency [1] | Potency [3] | outcome [7] | Potency (Aromatase (Homo sapiens)) | Potency [9] | outcome [10] | outcome [12] | outcome [13] | outcome [18]

Cc1ccc(OC(=O)CC(C)C)cc1
inactive: Potency [1] | outcome [2] | Potency [3] | Potency [4] | Potency [5] | Potency [6] | outcome [7] | Potency (Aromatase (Homo sapiens)) | outcome [8] | Potency [9] | outcome [10] | outcome [11] | outcome [13] | Potency [14] | outcome [15] | Potency [16] | outcome [17] | outcome [18]

C/C=C/C(=O)CCCC
inactive: Potency [1] | outcome [2] | Potency [3] | Potency [4] | Potency [5] | Potency [6] | outcome [7] | Potency (Aromatase (Homo sapiens)) | outcome [8] | Potency [9] | outcome [10] | outcome [11] | outcome [12] | outcome [13] | outcome [15] | outcome [17] | outcome [18]

CC(=O)Oc1ccc(C(C)=O)cc1
inactive: Potency [19] | Potency [1] | Potency [4] | Potency [5] | Potency [6] | outcome [7] | Potency (Aromatase (Homo sapiens)) | outcome [8] | Potency [9] | outcome [10] | outcome [11] | outcome [12] | Potency [14] | Potency [16] | outcome [17]

Source: PubChem BioAssay (Tox21)
